# According to publication PMC4336329 (PLoS ONE, 2015):
# The campaign covered roughly 310,000 compounds. About 14,000 (4.5%) showed an effect of 50% or more. Effects have a minus sign here. This excerpt belongs to a sample that is enriched for strong results.
# Biological target: human ether-à-go-go-related gene (hERG) potassium channel (human, UniProt Q12809)
# Assay: primary screen, population patch clamp on CHO cells stably expressing hERG; higher = less effect of the substance
# 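Further: peak tail current of the secondary pulse compared with the same well before compound.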
# Sequence of human ether-à-go-go-related gene (hERG) potassium channel (Q12809 whole entry, looked up): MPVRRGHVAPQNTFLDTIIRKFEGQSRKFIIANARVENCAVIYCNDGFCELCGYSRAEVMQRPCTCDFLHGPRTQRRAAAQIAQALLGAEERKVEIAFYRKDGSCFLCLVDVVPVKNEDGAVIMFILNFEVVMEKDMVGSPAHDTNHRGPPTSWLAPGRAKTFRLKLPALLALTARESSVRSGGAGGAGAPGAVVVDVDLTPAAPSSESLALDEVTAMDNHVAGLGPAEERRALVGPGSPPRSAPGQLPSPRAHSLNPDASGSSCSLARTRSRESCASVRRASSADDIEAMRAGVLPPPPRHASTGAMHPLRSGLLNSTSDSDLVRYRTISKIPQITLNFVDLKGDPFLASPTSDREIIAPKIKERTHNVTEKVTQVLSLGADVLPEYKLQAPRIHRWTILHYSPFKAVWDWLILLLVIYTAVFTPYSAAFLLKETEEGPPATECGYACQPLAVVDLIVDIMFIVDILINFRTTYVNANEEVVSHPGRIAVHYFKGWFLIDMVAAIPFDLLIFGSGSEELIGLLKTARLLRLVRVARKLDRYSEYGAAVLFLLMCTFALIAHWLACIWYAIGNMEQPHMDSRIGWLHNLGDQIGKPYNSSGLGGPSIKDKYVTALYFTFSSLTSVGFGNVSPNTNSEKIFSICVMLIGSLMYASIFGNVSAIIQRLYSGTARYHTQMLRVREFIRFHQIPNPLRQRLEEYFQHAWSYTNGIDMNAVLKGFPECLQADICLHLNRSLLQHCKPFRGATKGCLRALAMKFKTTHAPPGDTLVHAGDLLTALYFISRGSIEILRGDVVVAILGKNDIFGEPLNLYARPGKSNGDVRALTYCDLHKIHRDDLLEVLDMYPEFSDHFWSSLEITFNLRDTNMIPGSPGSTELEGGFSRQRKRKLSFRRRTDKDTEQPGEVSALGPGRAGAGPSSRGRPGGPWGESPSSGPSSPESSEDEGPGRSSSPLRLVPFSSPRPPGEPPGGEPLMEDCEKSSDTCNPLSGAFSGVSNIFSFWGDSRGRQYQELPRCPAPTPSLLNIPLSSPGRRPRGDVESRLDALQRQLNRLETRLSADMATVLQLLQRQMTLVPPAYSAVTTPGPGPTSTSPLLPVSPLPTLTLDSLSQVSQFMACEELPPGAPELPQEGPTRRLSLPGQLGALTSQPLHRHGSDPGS
row,Compound,"hERG current change (%, negative = inhibition) at 10uM [%]"
1,CN1CCN(/N=C/c2ccc(-c3ccc([N+](=O)[O-])cc3)o2)CC1,-66
2,COC(=O)c1ccccc1NC(=O)CN1CCOCC1,5.86
3,CCCCNC(=O)CCc1nc2cccnc2n1Cc1ccc(OC)cc1,-18.1
4,COc1ccc(OCc2cc(C(=O)N3CCC(OC)CC3)no2)c2ccccc12,14.4
5,CC(=O)c1ccc(C(=O)N2CCCC(C(=O)c3cc(F)ccc3F)C2)s1 (centres unmarked),2.88
6,COc1ccc(S(=O)(=O)N2CCCOC2CNC(=O)C(=O)NCCc2ccco2)cc1 (centres unmarked),4.42
7,Cc1c(-n2c(SCC(C)C)nc3ccccc3c2=O)c(=O)n(-c2ccccc2)n1C,0.437
8,O=[N+]([O-])c1cc(-c2nnc(N3CCOCC3)c3ccccc23)ccc1N1CCOCC1,-40.3
9,O=C(CN(CC1CCCO1)C(=O)CNS(=O)(=O)c1ccccc1)NCc1ccc(F)cc1 (centres unmarked),11.9
10,COc1cc(CNC(C)c2ccccc2)c(Br)cc1OCC(N)=O (centres unmarked),-17.2
11,CC1(C)Cc2cccc(OCC(=O)NCc3cccs3)c2O1,-0.101
12,COc1ccc2ccccc2c1CNCc1ccc(C)cc1.O=C(O)C(=O)O,-69.7
13,COc1ccc(/C(O)=C2/C(=O)C(=O)N(CCN(C)C)C2c2ccc(C)cc2)cc1Cl (centres unmarked),5.16
14,CS(=O)(=O)Nc1cccc(C2=NN(C(=O)c3cccc(F)c3)C(c3cccs3)C2)c1 (centres unmarked),3.75
15,NCc1nc(-c2ccc(Cl)cc2)no1,11.2
16,COc1ccccc1NC(=O)c1ccc(N)cc1,5.63
17,CCC(=O)c1ccc2c(c1)N(CCCN(C)C)c1ccccc1S2.Cl,-63.5
18,CC1(OC(=O)C2CCCC2)C(=O)C=C2C=C(c3ccsc3)N(Cc3ccco3)C=C2C1=O (centres unmarked),-23.2
19,CCN(CC)CCCn1c2c(c(SCC(=O)N3CCc4ccccc43)nc1=O)CCC2,-78.6
20,O=C(/C=C/c1ccc(Cl)cc1)Nc1ccc(CN2CCOCC2)cc1,-28
21,CCOC(=O)C1C(=O)CC(C)(O)C(C(=O)OCC)C1c1ccc([N+](=O)[O-])cc1 (centres unmarked),-8.06
22,COc1ccc(CCN2CC(C(=O)O)CC2=O)cc1OC (centres unmarked),0.984
23,Cc1cc(NC(=O)c2ccc(N3C(=O)C4C5C=CC(C5)C4C3=O)cc2)no1 (centres unmarked),8.53
24,C=CCn1c(Oc2ccc(C=O)cc2OCC)nc2c1c(=O)n(C)c(=O)n2C,24.4

row,Compound,"hERG current change (%, negative = inhibition) at 10uM [%]"
1,NC(=O)C(c1ccccn1)c1ncc(C(F)(F)F)cc1Cl (centres unmarked),11.7
2,N#Cc1ccsc1NC(=O)CN1CCCCC1,-5.6
3,Br.Cn1c(=N)n(CC(=O)O)c2ccccc21,-5.99
4,COc1ccc(OCC(=O)NCCCCCCNC(=O)COc2ccc(OC)cc2)cc1,10.6
5,COc1ccc2cc(C(=O)C3CCCN(C(=O)c4ccnn4C)C3)ccc2c1 (centres unmarked),-41.1
6,COC(=O)C1=C(C(=O)OC)[C@@H]2N(C)c3ccc(OC)cc3[C@@]23C[C@@H](C(=O)OC)N(C(=O)c2cccs2)C3=N1,-68.3
7,COc1ccc(N2C(=O)C3C(c4ccc(OC)cc4O)NC(Cc4ccccc4)(C(=O)O)C3C2=O)cc1 (centres unmarked),19.5
8,Cc1ccc(Sc2nc(-c3ccccc3)nnc2C(F)(F)F)cc1,11.7
9,Cc1nc(-c2cccc(S(=O)(=O)N3CCCC(C)C3)c2)cs1 (centres unmarked),-9.76
10,CC(Sc1nnc2ccccn12)C(=O)NCc1ccc2c(c1)OCO2 (centres unmarked),4.95
11,Fc1ccc2c(c1)Sc1ccc(Cl)cc1CC2N1CCN(CCC2OCCO2)CC1 (centres unmarked),-8.68
12,Cc1ccc2c(c1)NC(=O)C(CC(=O)NCCCN1CCc3ccccc3C1)O2 (centres unmarked),-65.7
13,NNC(=O)c1nc[nH]c1C(=O)Nc1ccccc1,24.1
14,O=C(O)C(=O)O.c1ccc2c(OCCCCN3CCOCC3)cccc2c1,10.7
15,Cc1ccc(S(=O)(=O)NCCNC(=O)c2ccc(C)nc2)cc1,-72
16,O=C(CN1CCC(n2nnc3cc(F)ccc32)CC1)NCCc1nc2ccccc2[nH]1,-31.6
17,COc1ccc(N2CCc3c(C)nc4c(OC)cccc4c32)cc1,-73.5
18,Cc1cccc(Cn2c(SCC(=O)Nc3ccccc3)nc3c2c(=O)[nH]c(=O)n3C)c1,-30.2
19,CCC(=O)c1ccc(OCC(O)CN2CCN(c3cccc(C(F)(F)F)c3)CC2)cc1 (centres unmarked),-55.2
20,CC(=O)N(CCS(=O)(=O)c1ccc(Cl)cc1)Cc1cccs1,-0.348
21,COc1ccc(CCNc2ncnc3c2oc2ccccc23)cc1OC.Cl,0.357
22,Cc1ccc(N(CC(=O)NCC(O)c2ccccc2)S(=O)(=O)c2ccc(C)cc2)cc1 (centres unmarked),-65.9
23,C=CCNC(=O)CN1CCC(n2c(C)nc3cc(C(F)(F)F)ccc32)CC1,-62.1
